Experimental data reported in PubChem BioAssay.

system: not listed separately; experiment: compounds binding Alexa647 anti-His antibody – biochemical, small-molecule microarray, 635 nm fluorescence, artefact control for SMM control protein annotation, primary screen (AID 1128); settings: higher = more signal;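 further: score merges feature fluorescence with signal-to-noise for each printed compound spot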

SMILES	composite z-score
COc1ccc(CCNC(=O)[C@@]2(C)c3ccccc3C(=O)N(C(C)C)[C@H]2c2ccc(CO)cc2)cc1	1.63
C=C(CC1([C@@H](NP(=O)(c2ccccc2)c2ccccc2)[C@H]2C[C@@H]2CCCC)CC1)c1ccccc1	0.767
COC(=O)[C@H](Cc1ccccc1)N1CC2=C[C@@H](C3CC3)n3c(=O)n(C)c(=O)n3[C@H]2[C@@H]1[C@@H](O)Cc1ccccc1	0.0823
C=C(/C(=C/C[C@H](OC(C)=O)c1ccc(CO)o1)c1cc(C(=O)OC)ccc1OC)C(C)C	-0.978
[N-]=[N+]=Nc1ccccc1[C@H]1OC(c2ccc(OCCCO)cc2)=N[C@@]1(CCS(=O)(=O)c1ccccc1)C(N)=O	2.95
COc1cc2c(cc1OC)CN(C(=O)[C@@H]1[C@H]3C(=O)O[C@H](c4ccccc4)[C@H](c4ccccc4)N3[C@H](c3ccccc3OCCO)[C@@]13C(=O)Nc1ccc(C#CCCO)cc13)CC2	1.94
C[N+](C)(C)CCCCNC(=O)[C@@H]1C[C@@H]2C(=O)N[C@@H](Cc3ccccc3)C(=O)N2[C@@H]1c1cccc(OCCO)c1	3.38
COCCOC(=O)N1C(=O)[C@@]2(c3cc(C#CCC(C(=O)OC)C(=O)OC)ccc31)[C@H](C(=O)Nc1nc3ccccc3s1)[C@H]1C(=O)O[C@H](c3ccccc3)[C@H](c3ccccc3)N1[C@@H]2c1ccccc1OCCO	1.41
CCC[C@@H]1C[C@@]1(CCC)[C@@H](NS(=O)(=O)c1cccc2cccnc12)c1ccc(Cl)cc1	0.265
C=CCNC(=O)[C@@H]1[C@H]2C(=O)O[C@H](c3ccccc3)[C@H](c3ccccc3)N2[C@H](c2ccc(O)cc2)[C@@]12C(=O)N(C(=O)OCCOC)c1ccc(C#CCNC(N)=O)cc12	0.2
COCCOC(=O)N1C(=O)[C@@]2(c3cc(C#CCCO)ccc31)[C@H](C(=O)N1CCCCCCC1)[C@H]1C(=O)O[C@H](c3ccccc3)[C@H](c3ccccc3)N1[C@@H]2c1ccc(OCCO)cc1	1.19
COC(=O)[C@@]1(CCC(=O)OC(C)(C)C)N=C(c2ccc(OCCCO)cc2)O[C@H]1c1ccccc1N=[N+]=[N-]	0.421
CCCCCN1CC=CC23O[C@@H]4/C=C\CCC(C)OC(=O)C4[C@H]2C(=O)N(C(C)CO)[C@@H]3C1=O (stereo partly drawn)	-0.361
Cc1ccc(S[C@]2(C(=O)NC3CC3)CC(=O)N(Cc3ccccc3)[C@@H]2c2ccc(CO)cc2I)cc1	-0.744
O=C1NC(=O)C2C1C=CC(C(O)c1cccs1)N2Nc1ccc(Cl)cc1Cl (stereo not drawn)	0.541
C=CCC(OC(C)=O)[C@@H]1[C@@H](N(Cc2ccc(-c3ccccc3)cc2)C(=O)c2cccc3ccccc23)c2cc(OCCCO)ccc2N1C(=O)c1ccc(-c2ccccc2)cc1 (stereo partly drawn)	-0.722
CCOC(=O)C[C@H]1[C@H](OC(=O)c2ccc(C(=O)c3ccccc3)cc2)[C@@H](NC(=O)c2ccccc2)c2cc(OCCCO)ccc2N1C(=O)c1ccc2ccccc2n1	1.03
COc1cc2c(cc1O)C(C1CC1)N(Cc1sc3ccccc3c1Cl)CC2 (stereo not drawn)	1.53

system: Human papillomavirus type 1a E7 protein (residues 1-88); experiment: HPV1a E7 small-molecule binders, primary screen, biochemical, small-molecule microarray, residues 1-88, 635 nm (AID 1129); settings: small-molecule microarray binding, fluorescence 635 nm; higher = more signal

SMILES	composite z-score
COCCOC(=O)N1C(=O)[C@@]2(c3ccccc31)[C@H](c1ccc(O)cc1)N1[C@H](c3ccccc3)[C@H](c3ccccc3)OC(=O)[C@H]1[C@@H]2C(=O)Nc1nc2ccccc2s1	1.17
NC(=O)NCC#Cc1ccc2c(c1)[C@]1(C(=O)N2)[C@H](C(=O)Nc2nc3ccccc3s2)[C@H]2C(=O)O[C@H](c3ccccc3)[C@H](c3ccccc3)N2[C@@H]1c1ccccc1OCCO	0.759
COCCOC(=O)N1C(=O)[C@@]2(c3ccccc31)[C@H](c1ccccc1OCCO)N1[C@H](c3ccccc3)[C@H](c3ccccc3)OC(=O)[C@H]1[C@@H]2C(=O)N1CCN(c2ncccn2)CC1	1.15
COC(=O)[C@@]1(Cc2ccc(F)cc2)[C@H]2c3cc(C(=O)N4CCCC4)n(CCCNc4ncc(C(F)(F)F)cc4Cl)c3C[C@H]2CN1C(=O)c1ccccc1	1.08
CC(C)C[C@@H]1NC(=O)[C@@H]2C[C@H](C(=O)NCc3ccc(F)cc3)[C@H](c3cccc(OCCO)c3)N2C1=O	0.135
C=CCC(OC(C)=O)[C@@H]1[C@@H](N(Cc2cc3ccccc3o2)C(=O)c2cccc3ccccc23)c2cc(OCCCO)ccc2N1C(=O)c1ccc(-c2ccccc2)cc1 (stereo partly drawn)	0.0155
C#C[C@H](O[Si](C#Cc1ccc(Oc2ccccc2)cc1)(C(C)C)C(C)C)c1ccccc1	0.679
O=C1N[C@@H](Cc2ccccc2)C(=O)N2[C@@H]1C[C@@H](C(=O)O)[C@H]2c1cccc(OCCO)c1	1.03
COCCCNC(=O)[C@@]1(C)c2ccccc2C(=O)N(C(C)C)[C@H]1c1ccc(CO)cc1	1.14
C=CCN1C(=O)[C@@]2(Cc3ccccc31)N=C(c1ccc(OCCCO)cc1)O[C@H]2c1ccccc1	1.19
CN(C)CCCCCCNC(=O)[C@H]1C[C@H]2C(=O)N[C@@H](CCCCN)C(=O)N2[C@H]1c1cccc(OCCO)c1	1.35
COc1cc2c(cc1OC)CN(C(=O)[C@H]1[C@@H]3C(=O)O[C@@H](c4ccccc4)[C@@H](c4ccccc4)N3[C@@H](c3ccc(O)cc3)[C@]13C(=O)Nc1ccccc13)CC2	1.19
C=CC1(C(=O)OC)CC=C(C(=O)OC)CC1 (stereo not drawn)	0.901
CCCC=C(CCC)[C@@H](NC(=O)c1cccs1)c1ccc(C(F)(F)F)cc1	1.23
C=CCNC(=O)[C@@H]1[C@H]2C(=O)O[C@H](c3ccccc3)[C@H](c3ccccc3)N2[C@H](c2ccccc2OCCO)[C@@]12C(=O)N(C(=O)OCCOC)c1ccccc12	1.2
COC(=O)C[C@H]1O[C@]2(C(=O)N(C)c3ccccc32)[C@@H](C)[C@@H]1[Si](C)(C)F	0.608
C=CCOC(=O)[C@@H]1[C@H]2C(=O)O[C@H](c3ccccc3)[C@H](c3ccccc3)N2[C@H](c2ccc(OCCOC(=O)[C@@H]3C[C@@H]4C(=O)NCC(=O)N4[C@@H]3c3ccc(O)cc3)cc2)[C@@]12C(=O)Nc1ccc(I)cc12	1.21
COc1ccc(CCNC(=O)[C@@]2(C)c3ccccc3C(=O)N(C(C)C)[C@H]2c2ccc(CO)cc2)cc1	1.19

SMILES	composite z-score
C=C(CC1([C@@H](NP(=O)(c2ccccc2)c2ccccc2)[C@H]2C[C@@H]2CCCC)CC1)c1ccccc1	1.19
COC(=O)[C@H](Cc1ccccc1)N1CC2=C[C@@H](C3CC3)n3c(=O)n(C)c(=O)n3[C@H]2[C@@H]1[C@@H](O)Cc1ccccc1	0.881
C=C(/C(=C/C[C@H](OC(C)=O)c1ccc(CO)o1)c1cc(C(=O)OC)ccc1OC)C(C)C	-0.184
[N-]=[N+]=Nc1ccccc1[C@H]1OC(c2ccc(OCCCO)cc2)=N[C@@]1(CCS(=O)(=O)c1ccccc1)C(N)=O	1.22
COc1cc2c(cc1OC)CN(C(=O)[C@@H]1[C@H]3C(=O)O[C@H](c4ccccc4)[C@H](c4ccccc4)N3[C@H](c3ccccc3OCCO)[C@@]13C(=O)Nc1ccc(C#CCCO)cc13)CC2	1.15
C[N+](C)(C)CCCCNC(=O)[C@@H]1C[C@@H]2C(=O)N[C@@H](Cc3ccccc3)C(=O)N2[C@@H]1c1cccc(OCCO)c1	-0.636
COCCOC(=O)N1C(=O)[C@@]2(c3cc(C#CCC(C(=O)OC)C(=O)OC)ccc31)[C@H](C(=O)Nc1nc3ccccc3s1)[C@H]1C(=O)O[C@H](c3ccccc3)[C@H](c3ccccc3)N1[C@@H]2c1ccccc1OCCO	1.22
CCC[C@@H]1C[C@@]1(CCC)[C@@H](NS(=O)(=O)c1cccc2cccnc12)c1ccc(Cl)cc1	1.06
C=CCNC(=O)[C@@H]1[C@H]2C(=O)O[C@H](c3ccccc3)[C@H](c3ccccc3)N2[C@H](c2ccc(O)cc2)[C@@]12C(=O)N(C(=O)OCCOC)c1ccc(C#CCNC(N)=O)cc12	1.16
COCCOC(=O)N1C(=O)[C@@]2(c3cc(C#CCCO)ccc31)[C@H](C(=O)N1CCCCCCC1)[C@H]1C(=O)O[C@H](c3ccccc3)[C@H](c3ccccc3)N1[C@@H]2c1ccc(OCCO)cc1	1.2
COC(=O)[C@@]1(CCC(=O)OC(C)(C)C)N=C(c2ccc(OCCCO)cc2)O[C@H]1c1ccccc1N=[N+]=[N-]	1.17
CCCCCN1CC=CC23O[C@@H]4/C=C\CCC(C)OC(=O)C4[C@H]2C(=O)N(C(C)CO)[C@@H]3C1=O (stereo partly drawn)	-0.575
Cc1ccc(S[C@]2(C(=O)NC3CC3)CC(=O)N(Cc3ccccc3)[C@@H]2c2ccc(CO)cc2I)cc1	-0.0095
O=C1NC(=O)C2C1C=CC(C(O)c1cccs1)N2Nc1ccc(Cl)cc1Cl (stereo not drawn)	-0.443
C=CCC(OC(C)=O)[C@@H]1[C@@H](N(Cc2ccc(-c3ccccc3)cc2)C(=O)c2cccc3ccccc23)c2cc(OCCCO)ccc2N1C(=O)c1ccc(-c2ccccc2)cc1 (stereo partly drawn)	0.521
CCOC(=O)C[C@H]1[C@H](OC(=O)c2ccc(C(=O)c3ccccc3)cc2)[C@@H](NC(=O)c2ccccc2)c2cc(OCCCO)ccc2N1C(=O)c1ccc2ccccc2n1	1.06
COc1cc2c(cc1O)C(C1CC1)N(Cc1sc3ccccc3c1Cl)CC2 (stereo not drawn)	0.87
